DT40 TDP1 no CPT = qHTS for Inhibitors of human tyrosyl-DNA phosphodiesterase 1 (TDP1): qHTS in cells in absence of CPT | 420,000 tested, 15% active | Potency, µM (top dose mostly 46.2 µM), for inactives: at the highest dose activity change, negative = growth inhibition, hits mostly inhibitors | AID 686978, 2013 | DT40 Tdp1-/- hTDP1 cells, no CPT, ATP luminescence, 48 h; also: % is scaled to controls: 0 for no effect and ±100 for the full control effect; nearly all actives have a fitted effect of over 55% in size
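Chicken DT40 Tdp1-/- cells complemented with human TDP1, screened without camptothecin (DMSO vehicle only), 400 cells/well. Compounds pin-transferred, cells incubated at 37 °C for at least 48 hr. Growth read as ATP-dependent luminescence (CellTiter-Glo, 30 min at RT).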
TGFb inhibitor = qHTS for Inhibitors of TGF-b | HepG2 CAGA-GFP TGF-b/SMAD3 reporter, GFP fluorescence, 18 h; TGF-beta stimulated, 500 pg/mL final | Potency, µM (doses to about 46.1 µM), inactives show at the top dose activity, negative = inhibition, usual class: inhibitors | 410,000 tested, 1.2% active | AID 588855, 2011; also: % is scaled to controls: 0 for no effect and ±100 for the full control effect; nearly all actives have a fitted effect of over 65% in size
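TGF-beta reporter screen: HEPG2 CAGA-GFP, 1% FBS, 500 pg/mL TGF-beta final, 18 h; per-cell GFP summed per well; curves fitted and categorized by class.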
HT1080 IDH1KD tx = qHTS for induction of synthetic lethality in tumor cells producing 2HG: qHTS for the HT-1080-IDH1KD cell line; AID 686971, 2013; HT-1080 IDH1 knockdown viability, ATP luminescence, 48 h; 360,000 tested, 2% active; Potency, µM (titrated, usually from 46.1 µM), without a hit: at the highest dose activity, negative = toxicity, hits mostly cytotoxic;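 also: 0% = DMSO wells and -100% = cell-free medium wells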
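IDH1KD HT-1080 cells, 750/well, RPMI + 5% FBS; compound pinned after 2 h settling; 48 h, 37 °C; CellTiter-Glo luminescence; % activity normalised to DMSO and no-cell wells; curves fitted, classed by r2 and efficacy.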
HT1080-NT tox = qHTS for induction of synthetic lethality in tumor cells producing 2HG: qHTS for the HT-1080-NT fibrosarcoma cell line; HT-1080-NT fibrosarcoma viability, CellTiter-Glo ATP luminescence, 48 h; Potency, µM (highest dose often 46.1 µM), without a hit: at the highest dose activity, negative = less viability, most hits filed as cytotoxic; 360,000 tested, 1.6% active;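 also: NT is the 2HG producing partner of a matched IDH1 knockdown line; 0% = DMSO-treated cells and -100% = media-only wells without cells; nearly all actives have a fitted effect of over 55% in size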
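Fibrosarcoma NT cells, 750 per well in 5% FBS RPMI, were exposed to compound for 48 hours. Viability: CellTiter-Glo luminescence.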
TDP1 cell CPT = qHTS for Inhibitors of human tyrosyl-DNA phosphodiesterase 1 (TDP1): qHTS in cells in presence of CPT | chicken DT40 Tdp1-/-;hTDP1 cells + 20 nM CPT, ATP luminescence, 48 h | Potency, µM (doses to about 46.2 µM), inactives show at the highest dose activity change, negative = growth inhibition, most hits filed as inhibitors | 420,000 tested, 12% active | AID 686979, 2013; also: % is scaled to controls: 0 for no effect and ±100 for the full control effect; nearly all actives have a fitted effect of over 55% in size
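Cell growth measured by CellTiter-Glo luminescence after a minimum 48 h, 37 C compound exposure with 20 nM CPT in Tdp1-knockout DT40 cells stably expressing hTDP1, seeded 400/well; qHTS titration format.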
HepG2 tox = qHTS for Inhibitors of TGF-b: Cytotox Counterscreen | HepG2 CAGA-GFP viability, ATP luminescence, 18 h | Potency, µM (titrated, usually from 46.1 µM), for inactives: at the highest dose activity change, negative = cytotoxicity, actives largely listed as cytotoxic | 410,000 tested, 0.76% active | AID 588856, 2011
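HepG2 CAGA-GFP cells (1000/well, DMEM with 1% FBS) received compound, then TGF-beta at 500 pg/mL final, and were incubated 18 hours at 37 degrees C. Viability was read by CellTiter-Glo luminescence. Media-only wells were set as complete cell-killing and DMSO as no toxicity.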
Starred values were filed as active, the others as inactive; ? = inconclusive; · = not tested or not shown; ! = repeats disagree. Hits are enriched below; roughly 17% of the tested compounds scored in any of these assays. Calls follow the shape of the dose curve; as a rule, active = well fitted curve in the direction sought with a large enough effect; inconclusive = small, poorly fitted or top-dose-only effect, or another doubt; inactive = no such curve, though single readings can be large; an effect the other way counts as inactive or inconclusive. Potency is read from the fitted curve at half-maximal effect.

SMILES	DT40 TDP1 no CPT	TGFb inhibitor	HT1080 IDH1KD tx	HT1080-NT tox	TDP1 cell CPT	HepG2 tox
CCCn1c(=O)c(C(=O)NC(C)c2ccccc2)c(O)c2ccccc21 (stereo not drawn)	26µM*	0%	12%	1%	?	-10%
COc1ccc(CNC(=S)NC(C)CCc2ccccc2)cc1 (stereo not drawn)	?	-20%	-17%	-13%	?	-22%
COc1cccc(-c2nc(CCl)cs2)c1OC	6.5µM*	7%	6%	2%	2.3µM*	5%
CC1CN(S(=O)(=O)c2ccc(C(=O)N(C)C3CCCCC3)cc2)CC(C)O1 (stereo not drawn)	?	-8%	17%	8%	-24%	4%
CC1CCCN(C(=O)c2cc3c(=O)n(C)c4ccccc4c3s2)C1 (stereo not drawn)	0%	-4%	·	·	-4%	-20%
Cc1ccc(C)c(Nc2cc(C)nc(-c3ccccc3O)n2)c1	5.8µM*	?	?	?	6.5µM*	-10%
C=CCn1c(SCc2c(C)noc2C)nc2ccccc2c1=O	0.79µM*	6%	0.32µM*	0.56µM*	0.56µM*	-9%
O=[N+]([O-])c1nn(-c2ccc3c(c2)OCCO3)n(O)c1=Nc1ccc(Cl)cc1	16µM*	?	-3%	-29%	23µM*	-32%
COc1ccc(CNc2ccc(N3CCN(C(C)=O)CC3)cc2)cc1OC	·	-4%	·	·	·	-3%
O=C(NCCCN1CCN(CCCNC(=O)c2cccc(Cl)c2)CC1)c1cccc(Cl)c1	?	-11%	1%	-1%	18µM*	4%
COC(=O)c1ccccc1NC(=O)Cn1cc(S(=O)(=O)Cc2ccccc2F)c2ccccc21	21µM*	0%	·	·	15µM*	-13%
Cc1ccc(-n2c(=O)c3c(c4cc(C)ccc4n3C)n(CC(=O)NCc3ccccc3)c2=O)cc1	?	-12%	·	·	?	-23%
CCn1cc(C(=O)NCCc2ccc(C)cc2)c(=O)c2cc(S(=O)(=O)N3CCCCC3)ccc21	-9%	-6%	·	·	-10%	3%
Cc1csc(SCC(=O)Nc2ccccc2C)n1	-8%	-7%	5%	4%	1%	-4%
CCCCCCc1ccc(N2C[C@H](CCCCC)[C@@H](CC(=O)NCc3ccc(OC)cc3)C2=O)cc1	13µM*	?	6%	7%	?	1%
CCN1C(=O)C(O)(CC(=O)/C=C/C=C/c2ccccc2)c2ccccc21 (stereo not drawn)	?	9%	-1%	3%	23µM*	-3%
Cc1ccc2[nH]c3c(c2c1)CN(C(=O)CN1CCCc2ccccc21)CC3	?	-12%	23µM*	?	23µM*	-22%
Cc1ccccc1NC(=O)Cc1nc(-c2c[nH]c(C(=O)N3CCCC3)c2)cs1	?	?	-7%	0%	18µM*	-14%
COC(=O)C1C[C@@H]2C3=C(C(=O)[C@@](C)(NC(=O)c4ccccc4)C3[C@H](C(=O)OC)C1)[C@H](C)n1c(=O)n(-c3ccccc3)c(=O)n12 (stereo partly drawn)	·	-7%	·	·	·	-4%
COc1cc(C2Sc3ccccc3NC3=C2C(=O)OC3)cc(OC)c1OC (stereo not drawn)	?	-4%	?	-3%	16µM*	-7%
O=C(CCn1c2c(c3ccccc31)CCCC2)NNC(=O)c1ccccc1[N+](=O)[O-]	7.3µM*	-15%	-14%	-12%	?	-24%

Screening data deposited in PubChem by National Center for Advancing Translational Sciences (NCATS).
